# Laboratory results from PubChem BioAssay (NCI).
# Compounds without any hit were thinned out: in the full panel of roughly 83,000, 20% have a hit.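 Step 1: grow cells in 96-well plates. Step 2: add test compound at a single concentration. Step 3: incubate 48 h. Step 4: record percent growth.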 Active and inactive are the calls of the source. How the source made its calls: active means growth percent below 10; inactive means the rest.
# System: LOX IMVI melanoma
# Assay: NCI-60 one-dose screen, 48 h (100 = growth as untreated, 0 = no growth, -100 = all killed)
# Conditions: 10 µM unless noted
row,SMILES,growth
1,COc1cc(C2CC(=O)Nc3n[nH]c(-c4ccccc4)c32)cc(OC)c1OC (stereo unspecified),70.3% (inactive)
2,CN1CCN(C(=O)[C@@]2(C)CC[C@]3(C)CC[C@]4(C)C(=CC[C@@H]5[C@@]6(C)C/C(=C/c7ccncc7)C(=O)C(C)(C)[C@@H]6CC[C@]54C)[C@@H]3C2)CC1,28.5% (inactive)
3,CCOc1cc(C2C(Cl)C(=O)N2n2cnnc2)ccc1O (stereo unspecified),101% (inactive)
4,Nc1c(C(=O)Nc2ccccc2)sc2nc3c(cc12)CCCCCC3,35.1% (inactive)
5,CCCCCCN(CCCCCC)CC(O)c1cccc2ccc(Cl)cc12 (stereo unspecified),34.7% (inactive)
6,O=C(c1ccccc1)c1ccc(Cl)c([N+](=O)[O-])c1,37.1% (inactive)
7,C[C@@H]1CC[C@@H]2[C@@H]1[C@H](OC(=O)/C=C/c1ccccc1)[C@]1(C3CCCCC3)C[C@@H](NC(=O)CO)[C@@]2(C)O1,100% (inactive)
8,N[C@@H]1CCC[C@H]1NCCCCN1C(=O)c2cccc3cccc(c23)C1=O,24.4% (inactive)
9,O=C1N/C(=N/O)S/C1=C/c1cn(-c2ccccc2)nc1-c1ccccc1,68.6% (inactive)
10,COC1=CC(c2ccc[nH]2)=N/C1=C\c1[nH]c(C)c(C(=O)OCCn2cc(CCC[C@@H]3Cc4cc(O)ccc4C4CC[C@]5(C)[C@@H](O)CC[C@H]5C43)nn2)c1C (stereo partly specified),-17% (active)
11,N#Cc1c(Oc2ccc([N+](=O)[O-])cc2)nc2sc3cc(Cl)ccc3n2c1=N,92.1% (inactive)
12,COc1cc2c(=O)n(CCCn3ccnc3)c3c4cc5c(cc4ccc3c2cc1OC)OCO5,-62.4% (active)
13,CN(C)S(=O)(=O)n1cnc([C@@H]2[C@@H]3C(=O)OC[C@@H]3C[C@]23N=CN(Cc2ccccc2)C3=O)c1,101% (inactive)
14,CCCCS(=O)(=O)Oc1ccc(-c2nc(C)c(C(=O)OCC)s2)cc1C=O,28.3% (inactive)
15,COc1cc(/C=C/c2nc(Nc3ccc(S(=O)(=O)Nc4cc(C)on4)cc3)c3ccccc3n2)ccc1O,59.5% (inactive)
16,COc1ccc(OC)c(C(=O)Nc2cccc(-c3cc(=O)c4ccccc4o3)c2)c1,97.4% (inactive)
17,CN1CCN(C2=C(Cl)C(=O)c3ccccc3C2=O)CC1,11.4% (inactive)

# System: SK-MEL-28 melanoma
# Assay: as above
# Conditions: 10 µM unless noted
row,SMILES,growth
1,CCN(CC)CCNc1ccc(C)c2sc3cc(C)ccc3c(=O)c12,74.5% (inactive)
2,CCOC(=O)c1sc2ccc(NCc3nc[nH]c3C)cc2c1NC(=O)c1cc(OC)c(OC)c(OC)c1,83% (inactive)
3,O=C(NCc1cccnc1)c1cc(-c2csc3c(=O)cc(N4CCOCC4)oc23)cc2c1OCCO2,49% (inactive)
4,COc1ccc(/C=C(\C#N)n2nnc3ccccc32)cc1,36.2% (inactive)
5,COc1ccc(C(=O)/C=C/C23c4ccccc4C(c4ccccc42)C2C(=O)NC(=O)C23)cc1 (stereo unspecified),108% (inactive)
6,CCN(CC)CCOc1ccc(/C(=C(\C)c2ccc(OC)c(F)c2)c2ccc(Cl)cc2)cc1,68% (inactive)
7,O=C1CSC(c2ccccc2O)N1c1nnc(Cn2cnnc2)o1 (stereo unspecified),102% (inactive)
8,O=C1CSC(c2ccc(O)cc2)N1c1nnc(Cn2cnnc2)o1 (stereo unspecified),77.9% (inactive)
9,O=C(NCOC(O)C(Cl)(Cl)Cl)NCOC(O)C(Cl)(Cl)Cl (stereo unspecified),92.8% (inactive)
10,CCOC(=O)c1c(C)[nH]c(C(=O)CCC(=O)OC)c1C,111% (inactive)
11,O=C1CC(c2ccc3c(c2)OCO3)Nc2cc3c(cc21)OCO3 (stereo unspecified),65.6% (inactive)
12,O=C1/C(=C/c2ccccc2[N+](=O)[O-])COc2ccc(O)c(O)c21,-13.6% (active)
13,Cc1nc(-c2ccccc2)cc2c(O)c(C(=O)N/N=C/c3ccc(N(C)C)cc3)[nH]c(=O)c12,80.2% (inactive)
14,N#Cc1c(N)n2c(nc1=Nc1ccc(Cl)cc1)sc1cc(Cl)ccc12,57.6% (inactive)
15,COc1cc(NC(=O)c2cccc(-c3cc(=O)c4c(O)c(OC)c(OC)cc4o3)c2)cc(OC)c1OC,77.4% (inactive)
16,C=C1c2c(C)nn(-c3ccc(N)cc3)c2N(C)C23CC1C1(C)c4c(C)nn(-c5ccc(N)cc5)c4N(C)C(C)(CC12)C3 (stereo unspecified),85.1% (inactive)
17,C=CCOc1cccc(/C=C2\SC(=Nc3ccc(O)cc3)NC2=O)c1,69.7% (inactive)
18,COc1cc(C2CC(=O)Nc3n[nH]c(-c4ccccc4)c32)cc(OC)c1OC (stereo unspecified),66.5% (inactive)
19,CN1CCN(C(=O)[C@@]2(C)CC[C@]3(C)CC[C@]4(C)C(=CC[C@@H]5[C@@]6(C)C/C(=C/c7ccncc7)C(=O)C(C)(C)[C@@H]6CC[C@]54C)[C@@H]3C2)CC1,48.7% (inactive)
20,CCOc1cc(C2C(Cl)C(=O)N2n2cnnc2)ccc1O (stereo unspecified),105% (inactive)

row,SMILES,growth
1,Nc1c(C(=O)Nc2ccccc2)sc2nc3c(cc12)CCCCCC3,27.8% (inactive)
2,Cn1c(NCCc2ccc(O)c(O)c2)nc2c1c(=O)n(Cc1ccc(Cl)cc1)c(=O)n2C,86% (inactive)
3,CCCCNCC(=O)Nc1ccc(C(=O)OCC)cc1,115% (inactive)
4,CCCCCCN(CCCCCC)CC(O)c1cccc2ccc(Cl)cc12 (stereo unspecified),87.9% (inactive)
5,O=C(c1ccccc1)c1ccc(Cl)c([N+](=O)[O-])c1,96.8% (inactive)
6,C[C@@H]1CC[C@@H]2[C@@H]1[C@H](OC(=O)/C=C/c1ccccc1)[C@]1(C3CCCCC3)C[C@@H](NC(=O)CO)[C@@]2(C)O1,98.8% (inactive)
7,N[C@@H]1CCC[C@H]1NCCCCN1C(=O)c2cccc3cccc(c23)C1=O,89.5% (inactive)
8,NC(N)=N/N=C(/c1ccccc1)c1ccc(N)cc1,150% (inactive)
9,O=C1N/C(=N/O)S/C1=C/c1cn(-c2ccccc2)nc1-c1ccccc1,113% (inactive)
10,COC1=CC(c2ccc[nH]2)=N/C1=C\c1[nH]c(C)c(C(=O)OCCn2cc(CCC[C@@H]3Cc4cc(O)ccc4C4CC[C@]5(C)[C@@H](O)CC[C@H]5C43)nn2)c1C (stereo partly specified),94.5% (inactive)
11,N#Cc1c(Oc2ccc([N+](=O)[O-])cc2)nc2sc3cc(Cl)ccc3n2c1=N,84.1% (inactive)
12,COc1cc2c(=O)n(CCCn3ccnc3)c3c4cc5c(cc4ccc3c2cc1OC)OCO5,40.1% (inactive)
13,CN(C)S(=O)(=O)n1cnc([C@@H]2[C@@H]3C(=O)OC[C@@H]3C[C@]23N=CN(Cc2ccccc2)C3=O)c1,108% (inactive)
14,CCCCS(=O)(=O)Oc1ccc(-c2nc(C)c(C(=O)OCC)s2)cc1C=O,90% (inactive)
15,COc1ccc(Oc2nc(Nc3ccc(N4CCCCC4)nc3)ncc2NC(=O)c2cc(OC)cc(OC)c2)cc1,53.9% (inactive)
16,COc1cc(/C=C/c2nc(Nc3ccc(S(=O)(=O)Nc4cc(C)on4)cc3)c3ccccc3n2)ccc1O,74% (inactive)
17,COc1ccc(OC)c(C(=O)Nc2cccc(-c3cc(=O)c4ccccc4o3)c2)c1,104% (inactive)
18,CN1CCN(C2=C(Cl)C(=O)c3ccccc3C2=O)CC1,73.8% (inactive)
19,CS(=O)(=O)c1ccc(-c2[nH]c3ccc(F)cc3c2/C=N/NC(N)=S)cc1,39.5% (inactive)
